Shown are actives, neighbours in structure and some others; about 2.7% of the full set was active somewhere.
ALOX12 inh: ALOX12 (human) lipoxygenase inhibition. P18054. purified 12hLO, xylenol orange hydroperoxide absorbance. Potency, µM (top dose mostly 108 µM), for inactives: at the highest dose activity change, negative = inhibition, actives largely listed as inhibitors. hit rate 1.1% among 580,000; note: potency is the fitted concentration of half-maximal effect; % is set by controls: 0 for no effect and ±100 for the full control effect
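Hydroperoxide product was detected by ferrous iron/xylenol orange as the 573 to 405 nm absorbance ratio. Arachidonic acid at 40 uM (final) was turned over for 30 min at room temperature by 150 nM human 12hLO, pH 7.0 Hepes buffer, after 15 min compound preincubation.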
A549 tox-1: kills or reduces viability of A549 cells in Nrf2 counter-screen | hit rate 0.16% among 390,000 | Potency, µM (titrated, usually from 46 µM), for inactives: at the top dose activity change, negative = cytotoxicity, hits mostly inhibitors | A549 ARE-Fluc cells, CellTiter-Fluor viability, 18-24 h; note: potency is the fitted concentration of half-maximal effect; % is set by controls: 0 for no effect and ±100 for the full control effect
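A549 ARE_Fluc cells in 5% FBS OPTI-MEM were exposed to compounds in concentration-response for 18-24 h at 37 deg C. Viability was read by CellTiter-Fluor fluorescence (Ex 405/Em 525) after 30 min, before the luciferase read.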
LDHA block: blocks human lactate dehydrogenase A. P00338. purified LDHA, NADH/diaphorase-resazurin fluorescence; active compounds read low. hit rate 0.15% among 480,000. activity change, % (values are at about 110 or 230 µM). AID 1347041; in the data active = activity change below about -30%; inconclusive = mostly about -25% to -30%;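 note: plate controls were DMSO wells for no effect and wells without enzyme for full effect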
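Human LDH5 at 2 nM final in Tris HCl pH 7.4 with 0.06 mM NADH and 0.2 mM pyruvate, reacted 5 minutes at room temperature. Remaining NADH coupled via diaphorase/resazurin; resorufin fluorescence read at 0 and 20 minutes, normalized to enzyme-free and DMSO wells.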
IDH1 R132H inh: human IDH1 R132H inhibition. O75874. IDH1-R132H enzyme, NADPH consumption, diaphorase/resazurin fluorescence. Potency, µM (titrated, usually from 76.6 µM), without a hit: at the highest dose activity change, negative = inhibition, most hits filed as inhibitors. hit rate 0.093% among 390,000. AID 602179; note: potency is the fitted concentration of half-maximal effect; % is set by controls: 0 for no effect and ±100 for the full control effect; nearly all actives have a fitted effect of over 65% in size
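IDH1-R132H (0.5 ug/mL) preincubated 30 min with compound, then NADPH (0.016 mM) and alpha-KG (2 mM) added; 80 min at RT, pH 7.5. Remaining NADPH coupled via diaphorase/resazurin to fluorescence (540/590 nm); concentration-response curves normalized to no-enzyme control.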
Nrf2 inh: blocks Nrf2 signaling | A549 ARE-Fluc reporter, luciferase luminescence, 18-24 h | Potency, µM (top dose mostly 46 µM), for inactives: at the highest dose activity change, negative = inhibition, most hits filed as inhibitors | hit rate 2.1% among 360,000 | AID 504444; note: potency is the fitted concentration of half-maximal effect; % is set by controls: 0 for no effect and ±100 for the full control effect; nearly all actives have a fitted effect of over 60% in size
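Quantitative HTS in A549 cells stably bearing an antioxidant response element-firefly luciferase construct. Inhibition of Nrf2-driven transcription was scored by luminescence after 18-24 h of compound exposure at 37 °C.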
Nrf2 activator: Nrf2 pathway activation | AREc32 ARE-luciferase reporter (MCF7-derived line), luminescence, 24 h | Potency, µM (doses to about 46.1 µM), for the others: top-dose activation, hits mostly activators | hit rate 0.31% among 410,000; note: potency is the fitted concentration of half-maximal effect; % of control where 0% means no effect; nearly all actives have a fitted effect of over 65% in size
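Luminescent ARE reporter assay in AREc32_Fluc cells: overnight plating at 37 deg C, 24 hr compound incubation, Steady-Glo added, 30 min RT before reading.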
FLuc counter 3: counter-screen for Nrf2 inhibitors: firefly luciferase enzyme inhibition; shares compounds with Nrf2 inh; purified firefly luciferase, luminescence inhibition; Potency, µM (doses to about 57.5 µM), for inactives: at the top dose activity change, negative = inhibition, actives largely listed as inhibitors; hit rate 4% among 1,400; note: potency is the fitted concentration of half-maximal effect; % is set by controls: 0 for no effect and ±100 for the full control effect; nearly all actives have a fitted effect of over 65% in size
Target sequence (P08659 whole entry, looked up): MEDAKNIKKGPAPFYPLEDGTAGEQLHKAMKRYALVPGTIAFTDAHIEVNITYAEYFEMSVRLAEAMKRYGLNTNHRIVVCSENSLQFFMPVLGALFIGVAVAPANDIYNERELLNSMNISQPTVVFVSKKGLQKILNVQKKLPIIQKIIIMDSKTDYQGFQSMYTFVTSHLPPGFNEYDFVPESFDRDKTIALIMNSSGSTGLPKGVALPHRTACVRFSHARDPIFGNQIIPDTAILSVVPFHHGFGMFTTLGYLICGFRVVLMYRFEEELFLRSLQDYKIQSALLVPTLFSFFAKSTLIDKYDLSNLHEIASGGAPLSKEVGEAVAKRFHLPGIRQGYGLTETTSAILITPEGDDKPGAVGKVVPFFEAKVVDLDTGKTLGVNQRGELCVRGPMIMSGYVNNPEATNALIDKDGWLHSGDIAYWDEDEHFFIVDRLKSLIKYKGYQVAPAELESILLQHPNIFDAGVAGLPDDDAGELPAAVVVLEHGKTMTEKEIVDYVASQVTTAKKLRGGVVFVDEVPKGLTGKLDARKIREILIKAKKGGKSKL
A549 tox-2: toxic to A549 ARE-Fluc cells in Nrf2 counterscreen; Potency, µM (highest dose often 46.1 µM), without a hit: top-dose activity change, negative = cytotoxicity, usual class: inhibitors; A549 ARE-Fluc cells, cytotoxicity counterscreen; shares compounds with Nrf2 inh; hit rate 2% among 1,400; AID 720523;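 note: potency is the fitted concentration of half-maximal effect; cells exposed to compounds for 18 to 24 hours; % is set by controls: 0 for no effect and ±100 for the full control effect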
ARE-Fluc inh: confirmation of Nrf2 inhibitors in A549 ARE reporter cells; AID 720524; shares compounds with Nrf2 inh; Potency, µM (doses to about 46.1 µM), without a hit: top-dose activity change, negative = inhibition, actives largely listed as inhibitors; hit rate 74% among 1,400; A549 ARE-firefly luciferase reporter, luminescence; note: potency is the fitted concentration of half-maximal effect; % is set by controls: 0 for no effect and ±100 for the full control effect; nearly all actives have a fitted effect of over 65% in size
Numbers without * were called inactive; ? = inconclusive; nt = no result given; ! = repeats disagree; [ ] = another dose, or the depositor's remark. Unless noted, calls come from the whole dose curve; as a rule, active = well fitted curve in the direction sought with a large enough effect; inconclusive = small, poorly fitted or top-dose-only effect, or another doubt; inactive = no such curve, though single readings can be large; an effect the other way counts as inactive or inconclusive.

SMILES	ALOX12 inh	A549 tox-1	LDHA block	IDH1 R132H inh	Nrf2 inh	Nrf2 activator	FLuc counter 3	A549 tox-2	ARE-Fluc inh
COc1ccc2[nH]c(=O)c3c(c2c1)OC(C)(C)C=C3	?	-18%	4	1%	8.2µM*	-1%	-14%	-23%	12µM*
Cc1nc2ccc(NC(=O)c3cccs3)cc2c(=O)n1Cc1ccc(Cl)cc1	?	?	2	-1%	4.6µM*	9%	-11%	?	16µM*
O=c1c(-c2ccco2)nc2ccccc2n1C(c1ccccn1)c1nc2ccccc2[nH]1 (centres undefined)	?	nt	16	nt	nt	nt	nt	nt	nt
Cc1ccc(C)c(NC(=O)CSc2ccc(N3CCC(C(=O)N4CCCCC4)CC3)nn2)c1	-8%	nt	4	nt	nt	nt	nt	nt	nt
CCCCCn1c(=O)[nH]c2cc(C(=O)NCc3ccc4c(c3)OCO4)ccc2c1=O	0%	3%	0	2%	9%	0%	nt	nt	nt
CCOC(=O)c1[nH]c2ccc(C)cc2c1NC(C)=O	-21%	nt	-2	nt	nt	nt	nt	nt	nt
Cc1cc(C)cc(C(=O)NC(=S)Nc2ccc(-c3cc4ccccc4oc3=O)cc2)c1	10µM*	1%	0	2%	3.7µM*	-3%	-7%	-19%	?
CCOc1ccc(C(CC(=O)Nc2ccc(CC)cc2)N2Cc3ccccc3C2=O)cc1OC (centres undefined)	?	nt	0	nt	nt	nt	nt	nt	nt
CC(CC(=O)Nc1cccc(S(=O)(=O)N2CCCCC2)c1)c1ccccc1 (centres undefined)	?	?	-2	11%	13µM*	-1%	nt	nt	nt
Cc1cc(C)c2nc(SCC(=O)NCC(C)C)cc(C)c2c1	?	nt	-1	nt	nt	nt	nt	nt	nt
O=C(c1ccccc1)N1CCN(c2ncnc3c2cnn3-c2ccccc2)CC1	20%	-4%	-2	3%	?	4%	nt	nt	nt
Cc1cc(C)cc(NC(=O)Cc2c[nH]c3ccccc23)c1	?	nt	19	nt	nt	nt	nt	nt	nt
Cc1cc(NC(=O)C2CC2)sc1C(=O)NCc1ccc(Cl)cc1Cl	?	nt	5	nt	nt	nt	nt	nt	nt
COc1ccc(NC(=O)CSc2nc(-c3ccco3)cc(C(F)(F)F)n2)cc1Cl	-22%	-10%	-5	-9%	7.3µM*	4%	-1%	-5%	21µM*
COc1cccc(CN(C)C(=O)c2cccc(S(=O)(=O)N3CCN(c4ccccc4)CC3)c2)c1OC	6%	?	-4	-4%	7.3µM*	0%	0%	?	0.12µM*
CC(OC(=O)c1ccc(O)cc1)C(=O)Nc1ccc2c(c1)OCO2 (centres undefined)	-2%	nt	0	nt	nt	nt	nt	nt	nt
COc1cccc(C(C)NC(=O)c2c(F)cccc2Cl)c1 (centres undefined)	0%	0%	-6	9%	5%	0%	nt	nt	nt
S=c1[nH]c(-c2ccccc2)cn1/N=C/c1ccc(Br)cc1	40µM*	2%	-5	-3%	4%	3%	nt	nt	nt
O=C(Nc1ccccc1)c1nc2ccccc2nc1N1CCOCC1	0%	nt	19	nt	nt	nt	nt	nt	nt
CCOC(=O)c1cc2c(=O)n3ccccc3nc2n(CCOC)c1=NC(=O)c1c(-c2c(F)cccc2Cl)noc1C	-11%	-20%	-2	0%	6.5µM*!	0%	0%	-17%	?
Cc1cc(C(=O)NC2CCN(C(=O)C3CC3)CC2)c2ccccc2n1	54%	nt	-15	nt	nt	nt	nt	nt	nt
Cc1ccc(C(=O)NNC(=O)CCCN2C(=O)/C(=C/c3ccccc3Cl)SC2=S)cc1	-5%	?	-10	1%	9.2µM*	-1%	?	-4%	?
Cc1cc(C)c2c(N)c3cccc(C)c3nc2n1	-10%	-9%	-2	2%	7.3µM*	-2%	-12%	-2%	3.3µM*
CC[C@]12c3[nH]c4cc(CCC(=O)N(C)C)ccc4c3CCN1C(=O)[C@@H](CC(=O)NC/C=C(\C)CCC=C(C)C)C[C@@H]2C(=O)N1CCN(C(=O)C2CC2)CC1	4%	-13%	0	-10%	-27%	7%	nt	nt	nt
O=[N+]([O-])c1ccc(/C=N/Nc2ccc(Cl)nn2)cc1	17%	nt	-1	nt	nt	nt	nt	nt	nt
SMILES	ALOX12 inh	A549 tox-1	LDHA block	IDH1 R132H inh	Nrf2 inh	Nrf2 activator	FLuc counter 3	A549 tox-2	ARE-Fluc inh
CCCn1nc(C(=O)Nc2ncc(Cc3cccc(Cl)c3)s2)ccc1=O	-34%	nt	13	nt	nt	nt	nt	nt	nt
CCn1nccc1C(=O)N1CCC2(CC1)NC(=O)N(c1ccccc1)N2	5.6µM*	nt	nt	nt	nt	nt	nt	nt	nt
COc1ccc(Nc2nc(-c3cccs3)nc3ccccc23)cc1S(=O)(=O)N1CCOCC1	-16%	?	-6	-6%	9.2µM*	-1%	-21%	?	?
O=C1c2cccc3cc([N+](=O)[O-])cc(c23)C(=O)N1CCN1CCCC1	11%	?	23	-7%	1.8µM*	-2%	-1%	?	?
CCc1ccc(CN(C)C(C)C(=O)NCc2cccs2)cc1 (centres undefined)	-44%	nt	-22	nt	nt	nt	nt	nt	nt
CC(C)N1C(=O)C(NC(=O)C(=O)NCc2cccnc2)c2ccccc21 (centres undefined)	?	nt	-2	nt	nt	nt	nt	nt	nt
Cc1cnc2c(S(=O)(=O)N(C)C3CCCCCC3)cccc2c1	?	nt	6	nt	nt	nt	nt	nt	nt
C=CCN1C(=O)/C(=C\C=C2\N(C)c3ccccc3C2(C)C)SC1=S	-5%	?	-10	-1%	-12%	0%	nt	nt	nt
Cc1ccc(-n2c(-c3ccccc3)c[n+]3c2CCC3)cc1	-19%	?	-6	-9%	5.8µM*	0%	0%	-6%	6.5µM*
COc1ccc(N2CCN(C(=O)CN3CCN(c4nc(-c5ccc(F)cc5)cs4)CC3)CC2)cc1	-17%	?	-4	-1%	7.3µM*	0%	-5%	-16%	12µM*
CCCCCCn1c(NCC)nc2c1c(=O)n(C)c(=O)n2C	7%	-17%	-8	-7%	3.7µM*	1%	1%	-7%	5.8µM*
CC12CCC(=O)C=C1CCC1C2C(O)CC2(C)C1CCC2(O)C(=O)CO (centres undefined)	21%	-9%	-3	6%	0.12µM*	0%	-1%	-5%	0.092µM*
CC(=O)c1c(C)[nH]c(C(=O)OCC(=O)Nc2ccccc2Cl)c1C	-16%	-12%	-5	-12%	5.8µM*	5%	-24%	-4%	5.8µM*
